From PMC7826789 (International Journal of Molecular Sciences, 2021)

Test system: HIPK2
Conditions: Compound Concentration (nM):1000
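Further: KINOMEscan scanMAX binding as percent activity remaining versus control; lower means stronger binding.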

Structure (SMILES)	Percent Control
COc1ccc2c(-c3ccnc(Nc4cccc(OC(F)(F)F)c4)n3)cnn2n1 [GW810372X]	0%
CCS(=O)(=O)c1ccc(OC)c(Nc2ncc(-c3cccc(OC)c3)o2)c1 [GW580509X]	56%
CC1=C(C(=O)Nc2ccc3[nH]ncc3c2)C(c2ccc3ccccc3c2)CC(=O)N1 (stereo not shown) [GSK270822A]	76%
COc1cccc(-c2c[nH]c3c(N/N=C/c4ccncc4)ncnc23)c1 [GW814408X]	53%
Cl.O=C(Nc1ccc(Oc2ccc3[nH]c(NC(=O)c4ccco4)nc3c2)cc1)Nc1cc(C(F)(F)F)ccc1F [GW683134A]	100%
COC(=O)Nc1nc2ccc(Oc3ccc(NC(=O)Nc4cc(C(F)(F)F)ccc4F)cc3)cc2s1.Cl [GW693917A]	88%
COc1cc(N2CCN(C(C)C)CC2)ccc1Nc1nc(Nc2ccc(F)cc2C(=O)NC[C@@H](O)CO)c2cc[nH]c2n1 [GSK1392956A]	23%
COc1cc2ncn(-c3cc(O[C@H](C)c4ccccc4Cl)c(C(N)=O)s3)c2cc1OC [GSK237701A]	84%
Cl.c1ccc(Cc2nc3ccc(Nc4ncnc5ccccc45)cc3[nH]2)cc1 [GR269666A]	100%
COc1cc(C)c(N(C)C(=O)CN(C)C)cc1Nc1nc(Nc2cccc(F)c2C(N)=O)c2cc[nH]c2n1 [GSK2219385]	100%
NS(=O)(=O)c1ccc(N/N=C2\C(=O)Nc3ccc(C(=O)NCCc4c[nH]cn4)cc32)cc1 [GW300660X]	7.5%
CCS(=O)(=O)c1ccc(OC)c(Nc2ncc(-c3cccc(F)c3)o2)c1 [GW621970X]	87%
CN(C)CCNC(=O)Nc1ccc(N(C)c2ccnc(Nc3ccc(CS(C)(=O)=O)cc3)n2)cc1.Cl [GW830900A]	94%
COc1cc(/C=N/Nc2ncnc3[nH]ncc23)ccc1O [GW578748X]	19%
COc1ccc2cc(-c3c(-c4ccncc4)nc(-c4ccc(S(C)(=O)=O)cc4C)n3C)ccc2c1 [SB-633825]	82%
COc1ccc(COc2ccc(Cc3cnc(N)nc3N)cc2OC)cc1 [GW632580X]	94%
COc1cccc(-n2ncc3c(N/N=C/c4ccncc4)ncnc32)c1 [GW784752X]	33%
CN(C)c1cc2c(Nc3ccc4c(cnn4Cc4ccccc4)c3)ncnc2cn1 [GW282974X]	90%
Cc1cc(O)cc(C)c1/C=C/c1cncc(C(N)=O)c1 [GW435821X]	98%
NS(=O)(=O)c1ccc(N/N=C2\C(=O)Nc3ccc(-c4cnco4)cc32)cc1 [GW276655]	28%

Structure (SMILES)	Percent Control
O=C(Nc1n[nH]c2nc(-c3ccc(O)cc3)c(Br)cc12)C1CC1 [SB-725317]	36%
NS(=O)(=O)c1ccc(Nc2ncc(-c3ccccc3)o2)cc1 [GW572399X]	72%
Cl.O=C(O[C@H]1CN[C@H](C#Cc2cc3ncnc(Nc4ccc5c(cnn5Cc5ccccc5)c4)c3s2)C1)N1CCOCC1 [GSK200398A]	77%
COc1ccccc1-c1cc(/C=C2\C(=O)Nc3ncc(Br)cc32)cc(Br)c1O [GW442130X]	100%
CC1=C(C(=O)Nc2ccc3[nH]ncc3c2)C(c2ccc(Cl)c(Cl)c2)CC(=O)N1 (stereo not shown) [GSK299115A]	92%
COc1cc2ncnc(Nc3ccc4c(cnn4Cc4ccccc4)c3)c2cc1OC.Cl [GW282449A]	100%
O=C1Nc2ccc(C(=O)c3ccco3)cc2C1=Cc1cc(Cl)c(O)c(Cl)c1 [GW406108X]	5.3%
CC(C)COC(=O)c1ccc2c(c1)/C(=C/Nc1ccc(S(N)(=O)=O)cc1)C(=O)N2 [GW416981X]	75%
Cl.O=S1CCN(Cc2ccc(-c3ccc4ncnc(Nc5ccc(OCc6ccccc6)c(F)c5)c4c3)o2)CC1 [GW576924A]	100%
CCn1c(-c2nonc2N)nc2c(C#CC(C)(C)O)nc(OCCNC)cc21.Cl [GSK949675]	75%
COc1cc(C=NNc2ncnc3c2cnn3-c2ccccc2)ccc1O [GW513184X]	91%
Cl.O=C(Nc1ccc(Oc2ccc3[nH]c(NC(=O)c4ccccc4)nc3c2)cc1)Nc1cc(C(F)(F)F)ccc1F [GW709042A]	98%
Nc1ncnc2occ(-c3ccc(NC(=O)Nc4cc(C(F)(F)F)ccc4F)cc3)c12 [GW770249X]	73%
NS(=O)(=O)c1ccc(N/N=C2\C(=O)Nc3ccc(C(=O)NCc4ccncc4)cc32)cc1 [GW300657X]	9.9%
C/C(Nc1ccc(S(N)(=O)=O)cc1)=C1/C(=O)Nc2ccccc21 [GW335962X]	93%
C[C@@H](Oc1cc(-n2cnc3ccc(OC4CCN(C)CC4)cc32)sc1C(N)=O)c1ccccc1Cl [GSK579289A]	81%
COc1ccc2[nH]c3c4[nH]c5ccc(OC)cc5c4c4c(c3c2c1)C(=O)NC4=O [GW296115X]	64%
CN1CCN(C(=O)c2ccc(NC(=O)Nc3ccc(N(C)c4ccnc(Nc5ccc(CS(C)(=O)=O)cc5)n4)cc3)cc2)CC1.Cl [GW830263A]	77%
CCc1ccc(Oc2nccc(-c3c(-c4ccc(F)cc4)ncn3C3CCNCC3)n2)cc1 [SB-242719]	92%
NS(=O)(=O)c1ccc(N/N=C2\C(=O)Nc3ccc(Cl)cc32)cc1 [GW280670X]	100%
